Records with an inconclusive call do not appear. Active and inactive are the calls of the source. Calls follow the shape of the full dose curve.
Legend:
[1] = Primary qHTS for inhibitors of SARS-S pseudo-typed particle cell entry (AID 1479145); also: nearly all actives have a fitted effect of over 45% in size
[2] = Primary qHTS for Huh7 cytotoxicity: counterscreen for inhibitors of MERS-S pseudotyped particle cell entry (AID 1479147)
[3] = Primary qHTS for inhibitors of MERS-S pseudo-typed particle cell entry (AID 1479149); also: nearly all actives have a fitted effect of over 60% in size
[4] = Primary qHTS for Vero E6 cytotoxicity: counterscreen for inhibitors of SARS-S pseudo-typed particle cell entry (AID 1479150)

Measured: Potency

CC#C[C@]1(O)CC[C@H]2[C@@H]3CCC4=CC(=O)CCC4=C3[C@@H](c3ccc(N(C)C)cc3)C[C@@]21C
inactive: all assays above

O=C1OCCN1/N=C/c1ccc([N+](=O)[O-])o1
inactive: all assays above

O=C(O)c1cn(C2CC2)c2cc(N3CCNCC3)c(F)cc2c1=O
inactive: all assays above

Nc1cccc2c1CN(C1CCC(=O)NC1=O)C2=O (configuration not stated)
inactive: all assays above

CCCCOCCOCCOCc1cc2c(cc1CCC)OCO2
inactive: all assays above

CNC1(C)C2CCC(C2)C1(C)C (configuration not stated)
inactive: all assays above

CCCN[C@H]1CCc2nc(N)sc2C1
inactive: all assays above

O=C(C1CCCCC1)N1CC(=O)N2CCc3ccccc3C2C1 (configuration not stated)
inactive: all assays above

CC(=O)SC[C@@H](C)C(=O)N1CCC[C@H]1C(=O)N[C@@H](Cc1ccccc1)C(=O)O
inactive: all assays above

CO/N=C1\CN(c2nc3c(cc2F)c(=O)c(C(=O)O)cn3C2CC2)CC1CN (configuration not stated)
inactive: all assays above

CCCCNC(=O)NS(=O)(=O)c1ccc(C)cc1
inactive: all assays above

C[C@H]1[C@H](NC(=O)/C(=N/OC(C)(C)C(=O)O)c2csc(N)n2)C(=O)N1S(=O)(=O)O (stereo in doubt)
inactive: all assays above

Cc1ccccc1N1C(=O)c2cc(S(N)(=O)=O)c(Cl)cc2NC1C (configuration not stated)
inactive: all assays above

O=P(O)(O)C(O)(Cc1cccnc1)P(=O)(O)O
inactive: all assays above

CC(C)(C)C(=O)OCOP(=O)(COCCn1cnc2c(N)ncnc21)OCOC(=O)C(C)(C)C
inactive: all assays above

CC[C@@]1(c2ccccc2)NC(=O)N(C)C1=O
inactive: all assays above

CO/N=C(\C(=O)N[C@@H]1C(=O)N2C(C(=O)O)=C(CSc3nc(=O)c(O)nn3C)CS[C@H]12)c1csc(N)n1
inactive: all assays above

CC(C)(O)c1ccccc1CC[C@@H](SCC1(CC(=O)O)CC1)c1cccc(/C=C/c2ccc3ccc(Cl)cc3n2)c1
inactive: all assays above

CN(CCOc1ccc(NS(C)(=O)=O)cc1)CCc1ccc(NS(C)(=O)=O)cc1
inactive: all assays above

Cc1ccc2c(n1)Oc1ccc(C(C)C(=O)OCC(=O)N(C)C)cc1C2 (configuration not stated)
inactive: all assays above

CCOC(=O)[C@H](CCc1ccccc1)N[C@@H](C)C(=O)N1[C@H](C(=O)O)C[C@@H]2CCC[C@@H]21
inactive: all assays above

C=C(CC)C(=O)c1ccc(OCC(=O)O)c(Cl)c1Cl
inactive: all assays above

C[N+]1(C)CCC(OC(=O)C(O)(c2ccccc2)C2CCCC2)C1 (configuration not stated)
inactive: all assays above

CS(=O)(=O)OCCCCOS(C)(=O)=O
inactive: all assays above

NCCCC(O)(P(=O)(O)O)P(=O)(O)O
inactive: all assays above

Cc1cccc(Nc2ccncc2S(=O)(=O)NC(=O)NC(C)C)c1
inactive: all assays above

Nc1nc2c(ncn2COCCO)c(=O)[nH]1
inactive: all assays above

Cc1cc(C)cc(OCC2CNC(=O)O2)c1 (configuration not stated)
inactive: all assays above

NC(=O)NO
inactive: all assays above

CCn1cc(C(=O)O)c(=O)c2cc(F)c(N3CCNCC3)cc21
inactive: all assays above

Cc1onc(-c2c(Cl)cccc2Cl)c1C(=O)N[C@@H]1C(=O)N2[C@@H]1SC(C)(C)[C@@H]2C(=O)O
inactive: all assays above

NS(=O)(=O)c1cc2c(cc1Cl)NC=NS2(=O)=O
inactive: all assays above

CCCCCOC(=O)Nc1nc(=O)n([C@@H]2O[C@H](C)[C@@H](O)[C@H]2O)cc1F
inactive: all assays above
